Bioassay records deposited in PubChem BioAssay by National Center for Advancing Translational Sciences (NCATS).
Hits are enriched below; roughly 8.7% of the tested compounds scored in any of these assays.
Sfp PPTase inh: Sfp phosphopantetheinyl transferase inhibition. Potency, µM, without a hit: largest response in the series, negative = inhibition, most hits filed as inhibitors. Biochemical Sfp PPTase activity, qHTS. 3.5% of 310,000 active. Q9F4F7. AID 1490;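 further: the enzyme is Sfp with the accession as filed and its product quenches rhodamine fluorescence; 0% = enzyme reaction without inhibitor and -100% = no enzyme wells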
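Fluorescence-quenching assay: 15 nM Sfp-PPTase preincubated 15 min at room temperature with compound, then 5 uM rhodamine-CoA and 12.5 uM BHQ-2-labelled YbbR peptide added. Fluorescence (ex 525/em 598 nm) read at start and after 30 min; difference gives rate.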
JMJD2A Tudor: JMJD2A Tudor domain (human) inhibition | AlphaScreen JMJD2A-Tudor / H3K4me3 peptide binding | AID 504339 | 4.4% of 390,000 active | Potency, µM (doses to about 114 µM), without a hit: at the top dose activity change, negative = inhibition, hits mostly inhibitors | O75164; further: on the % scale 0 is the no-effect control and ±100 the full control effect; nearly all actives have a fitted effect of over 50% in size
12-LOX inh: blocks human arachidonate 12S-lipoxygenase | purified 12hLO, xylenol orange hydroperoxide absorbance | Potency, µM (titrated, usually from 108 µM), inactives show at the highest dose activity change, negative = inhibition, most hits filed as inhibitors | 1.1% of 580,000 active; further: on the % scale 0 is the no-effect control and ±100 the full control effect
Target sequence (P18054 whole entry, looked up): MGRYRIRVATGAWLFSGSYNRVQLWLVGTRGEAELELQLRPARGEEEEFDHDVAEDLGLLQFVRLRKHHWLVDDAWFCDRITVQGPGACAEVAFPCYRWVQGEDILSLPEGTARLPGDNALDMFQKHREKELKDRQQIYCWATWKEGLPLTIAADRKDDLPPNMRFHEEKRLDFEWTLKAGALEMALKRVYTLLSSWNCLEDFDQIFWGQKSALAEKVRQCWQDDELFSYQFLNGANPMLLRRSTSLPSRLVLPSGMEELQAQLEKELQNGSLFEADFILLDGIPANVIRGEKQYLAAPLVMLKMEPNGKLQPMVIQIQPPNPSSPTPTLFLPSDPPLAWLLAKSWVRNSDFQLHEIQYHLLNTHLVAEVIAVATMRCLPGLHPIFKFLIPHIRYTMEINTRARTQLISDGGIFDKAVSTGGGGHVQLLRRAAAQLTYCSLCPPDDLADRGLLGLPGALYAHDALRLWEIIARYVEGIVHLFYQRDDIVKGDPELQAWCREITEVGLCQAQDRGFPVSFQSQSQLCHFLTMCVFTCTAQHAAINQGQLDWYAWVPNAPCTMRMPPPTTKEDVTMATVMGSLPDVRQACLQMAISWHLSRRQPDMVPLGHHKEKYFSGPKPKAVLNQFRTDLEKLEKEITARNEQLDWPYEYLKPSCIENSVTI
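Purified human 12hLO at 150 nM in 25 mM Hepes, 0.01% Triton X-100, pH 7.0, preincubated 15 min at room temperature with compound. Reaction started with 40 uM arachidonic acid, 30 min at room temperature. Hydroperoxide measured by Fe-xylenol orange, 573/405 nm absorbance ratio.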
G9a block: blocks human histone lysine methyltransferase G9a. Potency, µM (top dose mostly 102 µM), inactives show at the highest dose activity, negative = inhibition, hits mostly inhibitors. AID 504332. G9a H3K9 monomethylation, AlphaScreen, 2 h. 8.8% of 350,000 active. Q96KQ7; further: on the % scale 0 is the no-effect control and ±100 the full control effect; nearly all actives have a fitted effect of over 75% in size
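Enzyme 20 nM + cpd, 15 min RT; add b-H3K9 pep 500 nM / SAM 20 uM; 2 h RT; anti-H3K9me1 Ab 0.5 ug/mL + SA donor / anti-rabbit acceptor beads 20 ug/mL each, 10 min; AlphaScreen read.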
BAZ2B block: inhibitors of human BAZ2B bromodomain | Q9UIF8 | AlphaScreen BAZ2B-H3K14Ac peptide displacement | Potency, µM (top dose mostly 114 µM), without a hit: at the highest dose activity change, negative = inhibition, hits mostly inhibitors | 4.4% of 360,000 active; further: on the % scale 0 is the no-effect control and ±100 the full control effect; nearly all actives have a fitted effect of over 60% in size
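In this displacement format the biotinylated H3(5-23) peptide acetylated at Lys14 serves as ligand at 50 nM, with BAZ2B at 50 nM in PBS pH 7.4 containing 0.01% Tween-20. Donor and acceptor beads are 10 ug/mL final.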
HP1b binding inh: inhibitors of HP1-beta chromodomain binding to methylated histone tails; P83916; AlphaScreen HP1-beta / biotin-H3K9me3 peptide binding; Potency, µM (titrated, usually from 114 µM), without a hit: top-dose activity change, negative = inhibition, actives largely listed as inhibitors; 0.56% of 390,000 active; further: nearly all actives have a fitted effect of over 70% in size
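HP1-beta protein (50 nM final) preincubated 30 min at room temperature with biotinylated H3(1-18)K9me3 peptide (50 nM) in PBS pH 7.4, 0.01% Tween-20, then compound added for 30 min. AlphaScreen streptavidin donor/nickel chelate acceptor beads (10 ug/mL final), 30 min dark, luminescence read.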
* marks the source's active call; other numbers are inactive results; i = inactive; ? = inconclusive; nt = no result given; ! = not active in a repeat; [ ] = another dose, or the depositor's remark. The call rests on the fitted dose curve; in most records, active means well fitted curve in the direction sought with a large enough effect; inconclusive means small, poorly fitted or top-dose-only effect, or another doubt; inactive means no such curve, though single readings can be large; an effect the other way counts as inactive or inconclusive. Potency means the concentration at half of the fitted maximal effect.

SMILES | Sfp PPTase inh | JMJD2A Tudor | 12-LOX inh | G9a block | BAZ2B block | HP1b binding inh
COc1ccc(C)cc1N1C(=N)/C(=C2/Nc3ccccc3S2)C(c2ccccc2)C1=O (configuration not stated) | -7% | ? | -18% | 10µM* | ? | ?
Clc1nc(Cl)nc(N(c2ccccc2)c2ccccc2)n1 | -25% | 25µM* | ? | 50µM* | 79µM* | 5%
CC(=O)OCCNc1cc(SCc2ccco2)c2nonc2c1[N+](=O)[O-] | 45µM* | 50µM* | nt | 45µM* | ? | -39%
O=C(CSc1nnc(CNc2cccc(C(F)(F)F)c2)n1Cc1ccco1)NCc1ccco1 | -10% | -15%[11.4 µM] | ? | -5%[59 µM] | 1% | -11%
CCC(c1nnnn1Cc1ccco1)N(Cc1cc2cc(C)cc(C)c2[nH]c1=O)CC1CCCO1 (configuration not stated) | 22µM* | -21%[11.4 µM] | ? | ? | ? | ?
NS(=O)(=O)c1ccc(CCNC(=O)CSc2nc3ccsc3c(=O)n2C2CC2)cc1 | -11% | 1% | 0% | 71µM* | 15% | 43%
NC(=O)C1CCN([C@H]2[C@@H]3OC[C@@H](O3)[C@@H](NCc3ccncc3)[C@@H]2O)CC1 | nt | nt | 38%[176 µM] | nt | nt | nt
O=C(CN1CCN(S(=O)(=O)c2ccccc2)CC1)Nc1cccc(C(F)(F)F)c1 | 9% | 79µM* | -17% | 20%[59 µM] | 20% | -10%
Cc1c(C(=O)NCc2n[nH]c(=S)n2-c2ccc(F)cc2)cccc1[N+](=O)[O-] | 20% | 40µM* | -1% | 10µM* | 3% | 52%
Cc1nnc(C)c2c(C)n(-c3cccc4cccnc34)c(C)c12 | 4% | nt | nt | 71µM* | ? | nt
Cc1nc2nc(C)n(CCN3CCOCC3)c(=O)c2c(-c2cccc([N+](=O)[O-])c2)c1C(=O)CCCCCCCCCCN1CCC(c2ccccc2)(c2ccccc2)CC1 | nt | 25µM* | ? | nt | nt | 40µM*
CC(=O)Nc1cccc(-c2cc(C(=O)NCc3c(C)cc(C)[nH]c3=O)c3c(c2)N(C(C)C)CCO3)c1 | nt | nt | 76% | nt | nt | nt
COc1ccc(C2c3[nH]c4ccccc4c3CCN2CCCn2cccn2)c(C)c1C (configuration not stated) | -12% | ? | 15% | 40µM* | ? | -17%
COc1ccc(CNC(=O)C(C#N)c2nc3ccccc3nc2N2CCN(C)CC2)cc1 (configuration not stated) | -3% | 71µM* | -25% | ? | 50µM* | ?
Cc1ccc(C2Cn3nnc(-c4noc(-c5cc(F)ccc5Cl)n4)c3CO2)cc1 (configuration not stated) | nt | nt | 12% | nt | nt | nt
COc1cc(CO)cc(Br)c1OCC(=O)O | -3% | ? | ? | 50µM* | -4% | 30%
C=CCn1c(C(c2ccccc2)c2ccccc2)n[nH]c1=S | -19% | -18%[57.1 µM] | -24% | 10µM* | -30% | 23%
COc1ccc(CC(=O)NCc2nnc(SCc3ccc(C)cc3)n2C)cc1 | 6% | -20% | 1% | 8% | -4% | 18%
COc1ccc(C(=O)NCC(=O)OCC(=O)N(C)c2ccccc2)cc1 | 19% | -2% | 10% | 17%[12.7 µM] | -10% | 20%
O=C(NC(=S)Nc1cccnc1Cl)c1ccc(Cl)cc1 | ? | -3% | ? | 40µM* | -20% | -4%
O=[N+]([O-])c1nn(-c2cccc(Cl)c2)n(O)c1=NCc1cccnc1 | -3% | ? | -24% | 7.9µM* | ? | -21%
Cc1cc(C)cc(NC(=O)Cn2nnc(C(=O)NCc3ccc(F)cc3)c2N)c1 | -17% | 10µM* | -5% | 0%[59 µM] | -14% | 3%
CC(C)C(=O)Nc1ccc(NC(=O)c2ccco2)cn1 | 2% | -7% | -23% | 35µM* | ? | 53%
O=C(Nc1ccc(N2CCCC2)c(Cl)c1)c1cccs1 | 5% | 45µM* | 6% | 28µM* | 45µM* | ?
Cc1ccccc1CS(=O)(=O)c1ncc(Cl)c(C(=O)Nc2nnc(C(C)C)s2)n1 | nt | ? | ? | ? | -19% | 35%
SMILES | Sfp PPTase inh | JMJD2A Tudor | 12-LOX inh | G9a block | BAZ2B block | HP1b binding inh
CCOC(=O)c1c(NC(=O)CSc2nc(-c3ccc(OC)cc3)cc(C(F)(F)F)n2)sc(C)c1C | nt | -20% | -13% | 4.5µM* | -9% | -19%
O=C(NC(=S)Nc1cc(Cl)ccc1O)c1cccc(Br)c1 | -12% | -10% | 0% | 71µM* | -4% | 6%
CCOc1ccc(C(=O)Nc2cccc(C(=O)O)c2)cc1Cl | 8% | -3% | 1% | -31% | -9% | 12%
COc1ccccc1NC(=O)CCc1c[nH]c2ccccc12 | nt | nt | 7% | nt | nt | nt
FC(F)Sc1ccc(NC(=S)NCCC2=CCCCC2)cc1 | nt | nt | 18µM* | nt | nt | nt
CCOc1ccc(C(CN2CCOCC2)C(C)=O)cc1OC (configuration not stated) | nt | nt | 32µM* | nt | nt | nt
O=C(Nc1cccnc1)Nc1cccc(F)c1 | 20% | -1% | 11% | 5% | -13% | 50%
Nc1nc2ccccc2n1C(=O)c1ccccc1 | 14% | -11% | 14% | nt | 79µM* | 36%
CN(C)C(=O)c1c(F)cccc1F | nt | nt | 13% | nt | nt | nt
Cc1ccc(-c2nnn(CC(=O)Nc3nnc(C(C)C)s3)n2)cc1 | -3% | 56µM* | -12% | -3% | 0% | 0%
CC(=O)Nc1ccc(S(=O)(=O)N/N=C/c2cccnc2)cc1 | -2% | 6% | 17% | nt | -10% | 43%
O=c1oc2ccccc2c(NC2CCCCC2)c1NS(=O)(=O)c1ccccc1Cl | nt | nt | 7% | nt | nt | nt
COc1ccc(NS(=O)(=O)c2cc(NC(=O)c3ccccn3)ccc2OC)cc1Br | nt | -19% | -6% | nt | nt | 29%
Oc1ccc(/C(Cc2ccccn2)=N\Nc2ccccc2)c(O)c1 | -10% | ? | ? | 4µM* | 32µM* | -28%
N#Cc1ccc(OCc2cccc(S(=O)(=O)N3CCOCC3)c2)cc1 | nt | -2% | -16% | 1% | -4% | 33%
COc1ccc(-n2c(SCC(=O)NCc3ccco3)nc3sc4c(c3c2=O)CCN(C)C4)cc1 | -2% | -24% | 34% | 79µM* | -29% | -2%
Cc1cccc(NN=C2c3ccccc3-c3ccccc32)c1 | 1% | -24% | -22% | 32µM* | -14% | 15%
Cc1ccccc1C(=O)Oc1ccc(Cl)cc1C(=S)N1CCOCC1 | -1% | -26% | 4% | -5% | -12% | 1%
COc1ccc(-n2c(COc3cccc(C)c3)nnc2SCC(=O)O)cc1 | 17% | -16% | 0% | -4% | 2% | 32%
CCN(CC(=O)Nc1ccc(NC(C)=O)cc1)C(=O)/C=C/c1cccs1 | 8% | -6% | -23% | 4%[59 µM] | 1% | 37%
